# Hit rate of the full screen: of about 190,000 compounds, about 1,300 (0.68%) were called active. This excerpt belongs to a sample that is enriched for actives. Values without a mark were called inactive. Rule as the data show it: active = inhibition above about 50%; inactive = the rest.
# Target: Mannose-6-phosphate isomerase (Homo sapiens) (UniProt P34949)
# Test: human PMI inhibitors, high substrate, primary screen, biochemical, fluorescence intensity, high mannose 6-phosphate (AID 1220)
# Conditions: recombinant PMI enzyme, coupled fluorescence intensity; at 20 µM; active compounds read high
# Chain of Mannose-6-phosphate isomerase (Homo sapiens) (P34949 whole entry, looked up): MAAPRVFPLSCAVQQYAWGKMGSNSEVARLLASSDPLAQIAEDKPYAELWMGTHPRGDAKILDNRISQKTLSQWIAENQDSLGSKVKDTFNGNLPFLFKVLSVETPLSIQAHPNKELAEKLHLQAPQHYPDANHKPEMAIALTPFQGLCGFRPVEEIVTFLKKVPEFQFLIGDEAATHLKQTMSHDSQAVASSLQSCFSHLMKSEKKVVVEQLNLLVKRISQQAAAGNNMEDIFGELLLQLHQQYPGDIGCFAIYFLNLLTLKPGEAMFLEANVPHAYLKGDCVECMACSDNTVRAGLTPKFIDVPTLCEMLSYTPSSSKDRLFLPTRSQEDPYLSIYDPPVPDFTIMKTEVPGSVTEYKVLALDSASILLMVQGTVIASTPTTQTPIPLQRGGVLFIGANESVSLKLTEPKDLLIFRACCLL
row,SMILES,inhibition
1,CC(/C=N\Nc1nnc2c(n1)[nH]c1c(C)cccc12)=C\c1ccco1,7%
2,Cc1cc(C)c(S(=O)(=O)/N=C2\C=CC(=O)C(Cl)=C2)c(C)c1,-6.5%
3,Oc1ccc(CN2CCCCC2)c2cccnc12,50.5% (active)
4,CC(C)/C(=N/Nc1ccccc1[N+](=O)[O-])c1ccccc1,54.4% (active)
5,O=C(COc1ccccc1)Nc1ccc(CSc2ccccc2)cc1,2.7%
6,CCc1ccc(N2CC(C(=O)N/N=C/c3cc([N+](=O)[O-])ccc3O)CC2=O)cc1 (stereo not given),-15.8%
7,CCC(C)c1ccc(NC(=S)NCCn2cc(Br)cn2)cc1 (stereo not given),14.5%
8,CN(C(=O)CSc1nnc(-c2ccc(F)cc2)c2ccccc12)C1CCS(=O)(=O)C1 (stereo not given),-14.8%
9,Clc1ccc(C2=NCCN2)cc1,1.4%
10,COC(=O)c1cc(=O)n(Cc2cccs2)c(=Nc2ccc(F)cc2)s1,-2%
11,COc1ccc(/C=N/NC(=O)Cn2c(Cc3ccc(OC)c(OC)c3)nc3ccccc32)cc1OC,5.5%
12,CCCCOC(=O)c1ccc(S(N)(=O)=O)o1,-1.2%
13,Cc1cc(NC(=O)COc2cccc(C)c2C)no1,4.6%
14,COc1ccc2ccccc2c1C(=O)/C=C\c1ccoc1,50% (active)
15,C(=N\Nc1ccccn1)/c1ccc(N2CCOCC2)cc1,23.5%
16,Cc1c(C(=O)Oc2cccc3cccnc23)cccc1[N+](=O)[O-],36.1%
17,CCCC(=O)NC(c1cccs1)c1cc([N+](=O)[O-])c2cccnc2c1O (stereo not given),55.7% (active)
18,CC(NC(=O)C1CCCN(S(=O)(=O)c2cnc[nH]2)C1)c1ccccc1 (stereo not given),-0.1%
19,O=C(Nc1ccc2nsnc2c1)N1CCCCCC1,21.5%
20,CCOC(=O)c1ccccc1NC1OC(=O)c2ccccc21 (stereo not given),6.8%
21,COc1ccc(C2C(C#N)=C(N)N(c3ncn[nH]3)C3=C2C(=O)CCC3)cc1 (stereo not given),43.2%
22,C=CCn1c(O)c(CN2CCCCC2)c(C)c(C#N)c1=O,70.2% (active)
23,Nn1c(SCc2ccccc2)nc2c(cnn2-c2ccccc2)c1=O,4.9%
24,CN(C1=C(NC(=O)c2ccc(Cl)cc2)C(=O)c2ccccc2C1=O)c1ccccc1,25.2%
25,Nc1nc(NCCCN2CCOCC2)nc(Nc2ccc(F)cc2)c1[N+](=O)[O-],-6.1%

row,SMILES,inhibition
1,Cc1ccc(C(=O)N/C(=C\c2cccs2)c2nc3ccccc3[nH]2)cc1,57.5% (active)
2,COC(=O)C(C(C)=O)C1=C/C(=N\S(=O)(=O)c2ccc(C)cc2)c2ccccc2C1=O (stereo not given),18%
3,COC(=O)Cc1csc(Nc2ccc(F)c(Cl)c2)n1,-0.3%
4,COc1ccccc1/C=N/NC1=NCCCCC1,0.4%
5,CCOC(=O)N1CCC(NC(=O)c2ccc3c(c2)N(Cc2ccc(C)cc2)CCS3)CC1,24.9%
6,CC(=O)OCCNc1cc(SCc2ccco2)c2nonc2c1[N+](=O)[O-],45.7%
7,CCN(CC(=O)Nc1cccc(C(C)=O)c1)S(=O)(=O)c1ccc(C)cc1,-6.4%
8,COc1cc(CN2CCN(Cc3ccc([N+](=O)[O-])cc3)CC2)c([N+](=O)[O-])cc1OC,56.3% (active)
9,CCC1CCCCN1C(=S)Nc1cccc(S(=O)(=O)N(C)C)c1 (stereo not given),-6.4%
10,COc1ccccc1OCC(=O)Sc1ccc(C)cc1,13%
11,Cn1c2c(c(=O)n(C)c1=O)[C@@H]1c3c(ccc4ccccc34)OC[C@@H]1CO2,-2.5%
12,CCC(C)(C)NC(=O)C(c1ccccn1)N(C(=O)c1csnn1)c1ccc(C)cc1 (stereo not given),-1.6%
13,COc1ccc(C2=Nc3cccc4cccc(c34)N2)cc1,53.1% (active)
14,O=C1Nc2ccccc2Oc2cc([N+](=O)[O-])cc(Oc3ccccc3)c21,-3.2%
15,Cc1nnc(Sc2cc(NCCO)c([N+](=O)[O-])c3nonc23)s1,16.6%
16,O=[N+]([O-])c1cccnc1N1CCCCC1,10.7%
17,Cc1nnc(N/N=C/c2ccco2)n1N,56.6% (active)
18,COn1c(C)c(C(C)=O)c2c3no[n+]([O-])c3ccc21,8.2%
19,O=C(Cc1c[nH]c2ccccc12)NCc1ccco1,7.4%
20,COc1cc(C2C(C#N)=C(N)Oc3cc(C)n(CCN4CCOCC4)c(=O)c32)cc(OC)c1OC (stereo not given),-11.7%
21,CCCCNC(=O)c1ccc(CNS(=O)(=O)c2ccc(Br)cc2)cc1,4.4%
22,O=C(O)CNc1nc(Cl)ccc1[N+](=O)[O-],13.4%
23,NC(=O)c1ccc(C(=O)c2ccc([N+](=O)[O-])cc2)cc1,-7.6%
24,CCN1CCN(C(=S)Nc2ccc3nc4n(c(=O)c3c2)CCCCC4)CC1,-3.2%
25,COc1ccc(C2=COc3ccccc3C(=O)N2)cc1,-6.2%

# Reference: PubChem BioAssay AID1220 (Sanford-Burnham Center for Chemical Genomics, 2008)
